Measured values as given in PubChem BioAssay (EPA / NIEHS).
Inconclusive results are not listed. Active and inactive are the calls of the source. How the source made its calls, unless noted: active means hit-call score of the fitted dose curve at least 0.9, where 1 is the maximum; inactive means score below 0.9.

Assays:
[1] = read-out: Transforming Growth Factor (TGFB1), TGFB1 (gene 7040); assay: LTEA_HepaRG_TGFB1: Life Technologies and Expression Analysis (LTEA) Assay for Transforming Growth Factor (TGFB1) Transporter using HepaRG (AID 2283533); conditions: mRNA level, 48 h; actives raise or lower the signal
How it was run: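 HepaRG, 48 h post-plating, switched to serum-free induction medium; chemicals 100 uM top, half-log, 8 pts, 0.5% DMSO, dup; 48 h exposure; RNA → Fluidigm TaqMan qRT-PCR; norm ACTB/GAPDH/POLR2A; bidirectional fit vs DMSO.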

TIMP1, TIMP1 (gene 7076) = assay: LTEA_HepaRG_TIMP1: Life Technologies and Expression Analysis (LTEA) Assay for TIMP1 using HepaRG (AID 2283534); conditions: mRNA level, 48 h; actives raise or lower the signal
How it was run: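 Readout is TIMP1 mRNA level measured by qRT-PCR and normalized to three housekeeping genes. Human HepaRG cells were treated for 48 h in duplicate at eight concentrations up to 100 uM (0.5% DMSO); gain or loss fitted against DMSO.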

[2] = read-out: Tumor necrosis factor receptor 1 (TNFRSF1A), TNFRSF1A (gene 7132); assay: LTEA_HepaRG_TNFRSF1A: Life Technologies and Expression Analysis (LTEA) Assay for Tumor necrosis factor receptor 1 (TNFRSF1A) using HepaRG (AID 2283535); conditions: mRNA level, 48 h; actives raise or lower the signal
How it was run: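 Read-out is TNFRSF1A transcript level by TaqMan qRT-PCR, normalized to three housekeeping genes, scored as gain or loss of signal versus 0.5% DMSO. Human HepaRG cells received test chemicals for 48 h at up to 100 uM (half-log series).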

[3] = read-out: Thyroid Hormone Responsive (THRSP), THRSP (gene 7069); assay: LTEA_HepaRG_THRSP: Life Technologies and Expression Analysis (LTEA) Assay for Thyroid Hormone Responsive (THRSP) using HepaRG (AID 2283536); conditions: mRNA level, 48 h; actives raise or lower the signal
How it was run: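 THRSP transcript quantified by Fluidigm qRT-PCR against three housekeeping genes after 48 h chemical exposure of HepaRG cells in serum-free induction medium; eight-point half-log series, top 100 uM, 0.5% DMSO vehicle, duplicate wells.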

[4] = read-out: Cellular tumor antigen p53 (Homo sapiens) (UniProt P04637); assay: LTEA_HepaRG_TP53: Life Technologies and Expression Analysis (LTEA) Assay for Tumor Protein P53 (TP53) using HepaRG (AID 2283537); conditions: mRNA level, 48 h; actives raise or lower the signal
How it was run: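 Read-out is TP53 transcript level by microfluidic qRT-PCR, normalised to three housekeeping genes and fitted bidirectionally against DMSO. Human HepaRG cells received compounds for 48 h, highest concentration 100 uM.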

[5] = read-out: UDP glucuronosyltransferase (UGT1A1), UGT1A1 (gene 54658); assay: LTEA_HepaRG_UGT1A1: Life Technologies and Expression Analysis (LTEA) Assay for UDP glucuronosyltransferase (UGT1A1) using HepaRG (AID 2283538); conditions: mRNA level, 48 h; actives raise or lower the signal
How it was run: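 HepaRG, 48 h chemical exposure (top 100 uM, half-log 8-pt, 0.5% DMSO vehicle), duplicate wells; qRT-PCR (TaqMan, Fluidigm array) for UGT1A1 mRNA, housekeeping-normalized; bidirectional curve fit vs DMSO baseline.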

[6] = read-out: UDP glucuronosyltransferase (UGT1A6), UGT1A6 (gene 54578); assay: LTEA_HepaRG_UGT1A6: Life Technologies and Expression Analysis (LTEA) Assay for UDP glucuronosyltransferase (UGT1A6) using HepaRG (AID 2283539); conditions: mRNA level, 48 h; actives raise or lower the signal
How it was run: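 HepaRG, 48 h post-plating switch to serum-free induction medium; chemical 48 h, 100 uM top, half-log x8, duplicate, 0.5% DMSO. Phenobarbital 1mM induction control. UGT1A6 mRNA by TaqMan qRT-PCR; gain/loss fit vs DMSO.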

[7] = read-out: X-box binding protein 1 (XBP1), XBP1 (gene 7494); assay: LTEA_HepaRG_XBP1: Life Technologies and Expression Analysis (LTEA) Assay for X-box binding protein 1 (XBP1) using HepaRG (AID 2283540); conditions: mRNA level, 48 h; actives raise or lower the signal
How it was run: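 Transcript levels of XBP1, measured by qRT-PCR and normalised to three housekeeping genes, were fitted bidirectionally relative to 0.5% DMSO controls. Human HepaRG cells received eight-point half-log dilutions from 100 uM for 48 h.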

[8] = LTEA_HepaRG_LDH_cytotoxicity: Cytotoxicity Assessment in the Life Technologies and Expression Analysis (LTEA) Assay (AID 2283563; active means hit-call score of the fitted dose curve at least 0.9, where 1 is the maximum;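 on AC50: LDH activity released into spent culture medium as a marker of cell death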)
How it was run: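 Cells were thawed and plated for 48 h. Medium was then replaced with serum-free induction medium. Chemicals (8 half-log points, maximum 100 uM, 0.5% DMSO) were added in duplicate for 48 h, after which spent medium was assayed for LDH.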

[9] = ATG_XTT_Cytotoxicity: Cytotoxicity Assessment in the Attagene TRANS-FACTORIAL HepG2 Assay (AID 2283584; active means hit-call score of the fitted dose curve at least 0.9, where 1 is the maximum)
How it was run: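 Cells: human HepG2, transiently transfected with MRTU reporter constructs. Exposure 24 h. Readout: XTT, cell number. Baseline/neg ctrl DMSO; loss-of-signal scored.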

Measured: AC50

Sequence of Cellular tumor antigen p53 (Homo sapiens) (P04637 whole entry, looked up): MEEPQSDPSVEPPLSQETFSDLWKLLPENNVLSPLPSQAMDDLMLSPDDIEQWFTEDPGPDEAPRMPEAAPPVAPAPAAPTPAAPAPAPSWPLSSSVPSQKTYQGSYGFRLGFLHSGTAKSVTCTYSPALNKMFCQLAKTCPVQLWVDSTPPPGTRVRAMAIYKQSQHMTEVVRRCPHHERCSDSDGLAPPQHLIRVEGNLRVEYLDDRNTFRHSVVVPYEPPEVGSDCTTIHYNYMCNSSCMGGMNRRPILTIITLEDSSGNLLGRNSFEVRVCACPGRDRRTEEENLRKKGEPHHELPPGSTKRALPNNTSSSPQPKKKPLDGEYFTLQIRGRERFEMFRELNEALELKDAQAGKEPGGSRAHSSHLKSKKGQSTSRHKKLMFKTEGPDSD

S=C1NCCN1
not listed: [9]
inactive: all other assays above

N#CSCSC#N
active: [3] 50 µM | [8] 75.7 µM
not listed: [4] | [9]
inactive: all other assays above

CCOP(=S)(OCC)Oc1cc(C)nc(C(C)C)n1
active: [3] 73.3 µM | [5] 10.5 µM
not listed: [9]
inactive: all other assays above

C=C(C)[C@H]1Cc2c(ccc3c2O[C@@H]2COc4cc(OC)c(OC)cc4[C@@H]2C3=O)O1
inactive: [1] | [7]
active: TIMP1, TIMP1 (gene 7076) 11.1 µM | [2] 50 µM | [3] 1.36 µM | [5] 23.7 µM | [6] 23.4 µM | [8] 6.74 µM

CCCCOC(=O)[C@@H](C)Oc1ccc(Oc2ccc(C#N)cc2F)cc1
active: [5] 49.8 µM
not listed: [9]
inactive: all other assays above

CCOP(=S)(OCC)SCCSCC
not listed: [4] | [8] | [9]
inactive: all other assays above

O=c1ccc(=O)[nH][nH]1
not listed: [4] | [9]
inactive: all other assays above

CC(C1CC1)C(O)(Cn1cncn1)c1ccc(Cl)cc1 (stereo not drawn)
active: [3] 28.1 µM
not listed: [7] | [9]
inactive: all other assays above

CCCOCC(=Nc1ccc(Cl)cc1C(F)(F)F)n1ccnc1
inactive: [7] | [9]
active: [1] 50 µM | TIMP1, TIMP1 (gene 7076) 88.9 µM | [2] 93.7 µM | [3] 19.1 µM | [4] 86.9 µM | [5] 3.03 µM | [6] 69 µM | [8] 78.9 µM

CN1COCN(Cc2cnc(Cl)s2)C1=N[N+](=O)[O-]
not listed: [9]
inactive: all other assays above

CC[C@H](C)[C@H]1O[C@]2(C=C[C@@H]1C)C[C@@H]1C[C@@H](C/C=C(\C)[C@@H](O[C@H]3C[C@H](OC)[C@@H](O[C@H]4C[C@H](OC)[C@@H](NC)[C@H](C)O4)[C@H](C)O3)[C@@H](C)/C=C/C=C3\CO[C@@H]4[C@H](O)C(C)=C[C@@H](C(=O)O1)[C@]34O)O2
active: [2] 12 µM | [5] 12.7 µM | [6] 12.5 µM | [7] 12.8 µM | [8] 18.2 µM
inactive: [1] | TIMP1, TIMP1 (gene 7076) | [3]

CCCCOC(=O)c1ccccc1C(=O)O
active: [5] 17 µM
not listed: [4] | [9]
inactive: all other assays above

CNC(=O)Oc1cccc2c1OC(C)(C)O2
not listed: [4] | [9]
inactive: all other assays above

CCCOc1nn(C(=O)NS(=O)(=O)c2ccccc2C(=O)OC)c(=O)n1C
not listed: [9]
inactive: all other assays above

CCOC(=O)COc1cc(-c2nn(C)c(OC(F)F)c2Cl)c(F)cc1Cl
active: [5] 50 µM
not listed: [9]
inactive: all other assays above

CSc1nc(NC(C)C)nc(NC(C)C)n1
active: [3] 76.7 µM | [5] 2.47 µM | [7] 50 µM
not listed: [4] | [9]
inactive: all other assays above

CCOP(=S)(OCC)Oc1ccc([N+](=O)[O-])cc1
active: [5] 10.6 µM
not listed: [9]
inactive: all other assays above

CC1=NNC(=O)N(/N=C/c2cccnc2)C1
active: [3] 12.9 µM
not listed: [9]
inactive: all other assays above
